PubChem BioAssay (Tox21)
“And” between values parts separate entries of the source, which are not always exact repeats. Equal entries are not always repeated. Results filed as inconclusive are left out. Some compounds were tested as several samples or in several runs, with calls that do not always agree. The source made the active and inactive calls. Unless noted, calls come from the whole dose curve; as a rule, active = well fitted curve in the direction sought with a large enough effect in the repeat runs; inconclusive = weak or mixed curves; inactive = no such curve, though single readings can be large; an effect the other way counts as inactive or inconclusive.

Key:
[1] = qHTS assay to identify small molecule agonists of the vitamin D receptor (VDR) signaling pathway - cell viability counter screen (AID 743224); note: series mostly up to about 63 µM; nearly all actives have a fitted effect of over 50% in size
Procedure, shortened: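 Compounds were pin-transferred onto VDR-bla cells plated 4 h earlier; following 16 h incubation at 37C, cell viability was quantified by CellTiter-Glo luminescence after 30 min at room temperature.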

[2] = qHTS assay to identify small molecule antagonists of the vitamin D receptor (VDR) signaling pathway - cell viability counter screen (AID 743225); note: nearly all actives have a fitted effect of over 50% in size
Procedure, shortened: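 Cells (VDR-UAS-bla HEK 293T) are plated, rested 4 h at 37C, dosed with compound and 3 nM final 1-alpha,25-dihydroxy vitamin D3, and incubated 16 h. Viability is taken from CellTiter-Glo luminescence in the reporter wells.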

[3] = qHTS assay to identify small molecule agonists of the NFkB signaling pathway (AID 1159509; active = well fitted curve in the direction sought with a large enough effect in the signal ratio in the repeat runs, not every such curve was filed as active; the % refers to the signal ratio; note: series mostly up to about 61 µM)
Procedure, shortened: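 Agonist activity was read as beta-lactamase-driven FRET change (460 and 530 nm emission, 405 nm excitation) following 1.5 hr substrate loading at room temperature. Beforehand, ME-180 NFkB-bla reporter cells were treated with compounds for 5 hr at 37 C.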

[4] = qHTS assay to identify small molecule agonists of the NFkB signaling pathway - cell viability counter screen (AID 1159515; calls by dose curve; note: series mostly up to about 61 µM; nearly all actives have a fitted effect of over 55% in size)
Procedure, shortened: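 Parallel cytotoxicity counter screen in ME-180 cells carrying an NFkB-response-element beta-lactamase reporter, 2,000 cells/well. Compound exposure lasted 5 hr at 37 C, 5% CO2. Cell viability was quantified by CellTiter-Glo luminescence.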

[5] = qHTS assay to identify small molecule agonists of the endoplasmic reticulum stress response signaling pathway (AID 1159516; active = well fitted activation curve with a large enough effect in the signal ratio in the repeat runs, not every such curve was filed as active; the % refers to the signal ratio)
Procedure, shortened: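 Using a HeLa line with an ESRE-driven beta-lactamase gene, agonist activity was measured by FRET substrate fluorescence (460 and 530 nm emission) after cells were treated with compounds for 5 hr at 37 C and 5% CO2.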

[6] = qHTS assay to identify small molecule agonists of the endoplasmic reticulum stress response signaling pathway - cell viability counter screen (AID 1159517; calls by dose curve;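 note: HeLa cells carrying an ER stress response element beta-lactamase reporter; series mostly up to about 61 µM; nearly all actives have a fitted effect of over 50% in size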)
Procedure, shortened: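 Cpd-treated ESRE-bla HeLa (5 hr, 37 C) → LiveBLAzer 2 hr RT → CellTiter-Glo 30 min RT → luminescence.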

[7] = qHTS assay to identify small molecule antagonists of the retinoid-related orphan receptor gamma (ROR-gamma) signaling pathway - cell viability counter screen (AID 1159520); note: nearly all actives have a fitted effect of over 50% in size
Procedure, shortened: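 Tet-on ROR gamma CHO cells (1,000/well) were plated 4 hr, given compounds in DMSO for 2 hr at 37 C, then induced with 1 uM final doxycycline for 16 hr. Viability was read as ATP by CellTiter-Glo luminescence after 30 min.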

[8] = target: Nuclear receptor ROR-gamma (Homo sapiens) (UniProt P51449); test: qHTS assay to identify small molecule antagonists of the retinoid-related orphan receptor gamma (ROR-gamma) signaling pathway (AID 1159521)
Procedure, shortened: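 RORγ antagonism is scored from reduced reporter luminescence in Tet-on CHO cells. Induction used 1 uM final doxycycline hyclate for 16 h at 37 C, following a 2 h compound exposure.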

[9] = qHTS assay to identify small molecule agonists of the AP-1 signaling pathway - cell viability counter screen (AID 1159525; calls by dose curve; note: nearly all actives have a fitted effect of over 55% in size)
Procedure, shortened: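 Each titration point was normalised to DMSO and tetra n-octyl ammonium bromide controls. The read was Cell Titer Glo luminescence after 30 min at RT, following 5 h compound exposure of ME-180 AP-1-bla cells at 37 °C.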

[10] = qHTS assay to identify small molecule agonists of the AP-1 signaling pathway (AID 1159526; calls by dose curve)
[11] = target: Retinoic acid receptor RXR-alpha (Homo sapiens) (UniProt P19793); test: qHTS assay to identify small molecule agonists of the RXR signaling pathway (AID 1159527; calls by dose curve; note: nearly all actives have a fitted effect of over 35% in size; note: potency is the fitted concentration of half-maximal effect)
Sequence of Retinoic acid receptor RXR-alpha (Homo sapiens) (P19793 whole entry, looked up): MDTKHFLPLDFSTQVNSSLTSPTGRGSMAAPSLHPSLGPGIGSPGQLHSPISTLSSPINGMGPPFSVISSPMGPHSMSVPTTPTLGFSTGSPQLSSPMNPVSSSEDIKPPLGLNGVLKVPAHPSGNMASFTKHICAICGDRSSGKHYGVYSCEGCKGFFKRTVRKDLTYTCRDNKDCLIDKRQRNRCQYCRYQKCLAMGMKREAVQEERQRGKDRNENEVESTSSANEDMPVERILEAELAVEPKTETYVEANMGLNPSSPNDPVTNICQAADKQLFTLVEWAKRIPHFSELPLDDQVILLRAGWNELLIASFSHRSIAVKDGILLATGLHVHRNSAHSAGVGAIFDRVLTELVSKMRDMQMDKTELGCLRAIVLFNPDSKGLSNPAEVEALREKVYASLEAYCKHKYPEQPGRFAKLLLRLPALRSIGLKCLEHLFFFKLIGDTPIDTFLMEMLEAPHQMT
Procedure, shortened: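 qHTS of the Tox21 10K library in GeneBLAzer RXR-alpha HEK 293T cells carrying a beta-lactamase reporter […]; 16 hr treatment, 9-cis retinoic acid as agonist control, FRET read-out.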

[12] = qHTS assay to identify small molecule agonists of the RXR signaling pathway - cell viability counter screen (AID 1159529)
Procedure, shortened: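 Cell viability is measured by CellTiter-Glo luminescence, 30 min at room temperature, in wells already read for beta-lactamase. Engineered HEK 293T cells (RXR-alpha-UAS-bla) are dosed 16 hr at 37 C. Tetraoctyl ammonium bromide serves as positive control.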

[13] = qHTS assay to identify small molecule antagonists of the retinoid acid receptor (RAR) signaling pathway - cell viability counter screen (AID 1159551); note: nearly all actives have a fitted effect of over 35% in size
Procedure, shortened: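 ATP-based viability, C3RL4 cells, 6 h at 37 C with 1 uM final retinol co-added after compound; luminescence read 30 min post CellTiter-Glo, RT.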

[14] = qHTS assay to identify small molecule antagonists of the retinoic acid receptor (RAR) signaling pathway (AID 1159552; note: nearly all actives have a fitted effect of over 50% in size)
Procedure, shortened: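 Quantitative HTS in C3RL4 RARE-luciferase reporter cells. Compounds were added with 1 uM (final) retinol; luminescence was read after 6 hr.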

[15] = qHTS assay to identify small molecule agonists of the retinoic acid receptor (RAR) signaling pathway (AID 1159553); note: potency is the fitted concentration of half-maximal effect
Procedure, shortened: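 Quantitative high-throughput format: the Tox21 10K library was tested on C3RL4 RARE-luciferase cells for 6 hr at 37 C and 5% CO2, with luminescence measured after a 30 min room-temperature reagent step.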

[16] = qHTS assay to identify small molecule antagonists of the estrogen related receptor (ERR) signaling pathway - cell viability counter screen (AID 1224818);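 note: series mostly up to about 46 µM; viability measured after 17.5 h of compound exposure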
Procedure, shortened: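 Quantitative high-throughput viability counter screen in ERR cells. Compounds (DMSO) incubated 17.5 h at 37 C; read-out was CellTiter-Fluor fluorescence.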

[17] = qHTS assay to identify small molecule antagonists of the estrogen related receptor signaling pathway with the pleiotropic PPARgamma coactivator (PGC) cell viability counter screen (AID 1224822; note: series mostly up to about 46 µM)
Procedure, shortened: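 Cytotoxicity in the PGC/ERR cell line is assessed with CellTiter-Fluor, read as fluorescence intensity 30 min after reagent addition, following 17.5 h compound treatment at 37 C.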

Measured: Potency

COc1nc(NC(C)C)nc(NC(C)C)n1
not listed: [16] | [17]
inactive: all other assays above

ClCCOCCCl
not listed: [16] | [17]
inactive: all other assays above

Cc1ccc(O)c(C)c1
not listed: [16] | [17]
inactive: all other assays above

O=C(O)Cc1ccccc1
not listed: [16] | [17]
inactive: all other assays above

O=C(O)c1cc(Oc2ccc(C(F)(F)F)cc2Cl)ccc1[N+](=O)[O-]
not listed: [1] | [16] | [17]
inactive: all other assays above

CN(C)NC(=O)CCC(=O)O
not listed: [16] | [17]
inactive: all other assays above

C[C@H]1C(=O)O[C@@H]2CCN3CC=C(COC(=O)[C@](C)(O)[C@]1(C)O)[C@H]23
not listed: [1] | [16] | [17]
inactive: all other assays above

NNc1ccccc1
not listed: [14] | [15] | [16] | [17]
inactive: all other assays above

Cc1cccc(C)c1NC(=O)CN1CCCC1=O
inactive: all assays above

OC[C@@H](O)[C@H]1O[C@@H]2O[C@H](C(Cl)(Cl)Cl)O[C@@H]2[C@H]1O
not listed: [1] | [16] | [17]
inactive: all other assays above

CN1C(=O)CCS(=O)(=O)C1c1ccc(Cl)cc1 (stereo unspecified)
inactive: all assays above

C=CC(=O)OCCCCCC(C)C
not listed: [1] | [16] | [17]
inactive: all other assays above

Nc1ncc([N+](=O)[O-])s1
not listed: [1] | [16] | [17]
inactive: all other assays above

Cc1cccc(C)c1N
not listed: [16] | [17]
inactive: all other assays above

O=C/C=C/c1ccccc1
inactive and 34.4 µM (active): [15]
not listed: [16] | [17]
inactive: all other assays above

O=P1(NCCCl)OCCCN1CCCl (stereo unspecified)
not listed: [1] | [16] | [17]
inactive: all other assays above

OCC(O)CCl (stereo unspecified)
not listed: [1] | [2] | [12] | [16] | [17]
inactive: all other assays above

Cl/C=C/Cl
not listed: [1] | [16] | [17]
inactive: all other assays above

CC(C)(C)C(=O)CCl
not listed: [1] | [14] | [15] | [16] | [17]
inactive: all other assays above

COC(=O)Nc1cccc(OC(=O)Nc2cccc(C)c2)c1
active: [15] 8.63 µM and 19.3 µM
not listed: [1] | [16] | [17]
inactive: all other assays above

Nc1ccc([As](=O)(O)O)cc1
not listed: [14] | [15] | [16] | [17]
inactive: all other assays above

CCCOC(=O)c1ccccc1C(=O)OCCC
not listed: [1] | [14] | [15] | [16] | [17]
inactive: all other assays above

Cc1cccc(N)c1
not listed: [14] | [16] | [17]
inactive: all other assays above

N#Cc1ccccn1
not listed: [1] | [16] | [17]
inactive: all other assays above

CNC(=O)O/N=C/C(C)(C)S(C)(=O)=O
not listed: [1] | [16] | [17]
inactive: all other assays above

Cc1ccc(N)cc1
61.5 µM (active) and inactive: [15]
inactive and 19.5 µM (active): [11]
not listed: [16] | [17]
inactive: all other assays above

Cc1cccc(N)c1C
11.4 µM (active) and inactive: [11]
not listed: [16] | [17]
inactive: all other assays above

COP(=S)(OC)Oc1ccc(SC)c(C)c1
active: [15] 19.3 µM
not listed: [1] | [16] | [17]
inactive: all other assays above

CC12CC1(C)C(=O)N(c1cc(Cl)cc(Cl)c1)C2=O (stereo unspecified)
not listed: [14] | [15] | [16] | [17]
inactive: all other assays above

C=CC#N
not listed: [1] | [16] | [17]
inactive: all other assays above

CC[N+](=O)[O-]
not listed: [12] | [16] | [17]
inactive: all other assays above

O=C(O)COc1ccccc1
not listed: [8] | [14] | [15] | [16] | [17]
inactive: all other assays above

C=CC(=O)OCC(CC)CCCC (stereo unspecified)
not listed: [1] | [12] | [16] | [17]
inactive: all other assays above

CC(=O)C1CCOC1=O (stereo unspecified)
not listed: [12] | [16] | [17]
inactive: all other assays above

FC(F)(F)c1ccc(Cl)cc1
not listed: [12] | [16] | [17]
inactive: all other assays above

CNC(=O)O/N=C(\SC)C(=O)N(C)C
not listed: [6] | [16] | [17]
inactive: all other assays above

Nc1cc(Cl)cc(Cl)c1
not listed: [6] | [16] | [17]
inactive: all other assays above

CC(C)CCCCCCOC(=O)c1ccccc1C(=O)OCCCCCCC(C)C
not listed: [8] | [14] | [15] | [16] | [17]
inactive: all other assays above

CCOP(=S)(OCC)Oc1ccc([N+](=O)[O-])cc1
not listed: [6] | [16] | [17]
inactive: all other assays above

Cc1cc(O)ccc1Cl
inactive and 12.3 µM (active): [11]
not listed: [12] | [16] | [17]
inactive: all other assays above
